{
  "source": "ChEMBL document CHEMBL2218924",
  "about": "“A broad activity screen in support of a chemogenomic map for kinase signalling research and drug discovery” (Biochem J, 2013)",
  "data": [
    {"biological_target": "T1, Serine/threonine-protein kinase Sgk2 (Homo sapiens) (UniProt Q9HBY8)", "T1 sequence (whole entry)": "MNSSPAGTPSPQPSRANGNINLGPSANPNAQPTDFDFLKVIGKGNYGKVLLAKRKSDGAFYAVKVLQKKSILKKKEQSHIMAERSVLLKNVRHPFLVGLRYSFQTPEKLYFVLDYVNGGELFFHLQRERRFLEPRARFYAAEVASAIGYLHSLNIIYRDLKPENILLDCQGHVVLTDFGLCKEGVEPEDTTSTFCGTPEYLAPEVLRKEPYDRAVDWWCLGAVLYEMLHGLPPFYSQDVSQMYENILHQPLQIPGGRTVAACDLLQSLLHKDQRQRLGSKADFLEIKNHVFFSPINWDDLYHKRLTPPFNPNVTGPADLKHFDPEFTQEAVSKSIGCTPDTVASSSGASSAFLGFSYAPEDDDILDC", "conditions": "at 1 µM", "units": {"residual activity": "%"}, "values": [
      {"smiles": "Nc1cccc(-c2cc3c(Oc4cccc(O)c4)ncnc3[nH]2)c1", "residual activity": 101},
      {"smiles": "Cc1cccc(-c2[nH]c(C(C)(C)C)nc2-c2ccc3c(c2)OCO3)n1", "residual activity": 89},
      {"smiles": "COc1cc2ncnc(Nc3ccc(NC(=O)c4ccccc4)cc3)c2cc1OC", "residual activity": 95},
      {"smiles": "Cn1nc2c3c(cccc31)C(=O)c1ccccc1-2", "residual activity": 100},
      {"smiles": "N#Cc1cnc2cnc(NCc3cccnc3)cc2c1Nc1ccc(F)c(Cl)c1", "residual activity": 79},
      {"smiles": "c1ccc2c(-c3ccncc3)c[nH]c2c1", "residual activity": 92},
      {"smiles": "O=C(Nc1cccc(Nc2nccc(Nc3cccc(C(F)(F)F)c3)n2)c1)C1CC1", "residual activity": 108},
      {"smiles": "CC(C)n1cnc2c(NCc3ccccc3)nc(NCCCO)nc21", "residual activity": 79},
      {"smiles": "O=C(O)c1ccc2c3c1cccc3c(=O)n1c3ccccc3nc21", "residual activity": 116},
      {"smiles": "Cn1cnc2cc3c(Nc4cccc(Br)c4)ncnc3cc21", "residual activity": 94},
      {"smiles": "O=C1Nc2ccc(Br)cc2/C1=C\\c1cc2c([nH]1)CCCC2", "residual activity": 111},
      {"smiles": "CC(=O)c1ccc(N2CCOCC2)cc1O", "residual activity": 105},
      {"smiles": "Cc1ccc(S(=O)(=O)/C=C/C#N)cc1", "residual activity": 97},
      {"smiles": "O=C1NC(=O)c2cc(Nc3ccc(F)cc3)c(Nc3ccc(F)cc3)cc21", "residual activity": 97},
      {"smiles": "C[C@@H](N)[C@H]1CC[C@H](C(=O)Nc2ccncc2)CC1", "residual activity": 97},
      {"smiles": "Cn1cc(/C=C2\\C(=O)Nc3ccc(S(N)(=O)=O)cc32)c2ccccc21", "residual activity": 74},
      {"smiles": "O=C1Nc2ccccc2/C1=C1/Nc2ccccc2/C1=N\\OCCC(O)CO", "note": "(stereo unspecified)", "residual activity": 63},
      {"smiles": "c1ccc(-c2n[nH]c3c2oc2ccccc23)cc1", "residual activity": 94},
      {"smiles": "NC(=O)c1ccc2[nH]c(-c3ccc(Oc4ccc(Cl)cc4)cc3)nc2c1", "residual activity": 112},
      {"smiles": "Cc1cc(Nc2nc(-c3ccccc3)nc3ccccc23)n[nH]1", "residual activity": 77},
      {"smiles": "Cc1cc2ncc(-c3ccccc3)nc2cc1C", "residual activity": 99},
      {"smiles": "Cc1nc2cc3nc(-c4cccs4)cnc3cc2n1C", "residual activity": 104},
      {"smiles": "CO[C@H]1[C@@H](OC)C[C@H](C)[C@@H](OC)C2=CC(=O)C=C(NC(=O)/C(C)=C/C=C/[C@H](OC)[C@@H](OC(N)=O)/C(C)=C/[C@@H]1C)C2=O", "residual activity": 97},
      {"smiles": "CN(C)CCCn1cc(C2=C(c3c[nH]c4ccccc34)C(=O)NC2=O)c2ccccc21", "residual activity": 41},
      {"smiles": "Oc1ccc(-c2nc(-c3ccc(F)cc3)c(-c3ccncc3)[nH]2)cc1", "residual activity": 99},
      {"smiles": "COc1cc2ncc(-c3ccccc3)nc2cc1OC", "residual activity": 96},
      {"smiles": "COc1cc2ncnc(N3CCN(C(=O)Nc4ccc(Oc5ccccc5)cc4)CC3)c2cc1OC", "residual activity": 101},
      {"smiles": "O=C1NC(=O)/C(=C\\c2ccc3nccnc3c2)S1", "residual activity": 103},
      {"smiles": "Oc1ccc(Nc2nc(-c3ccc(Cl)cc3)cs2)cc1", "residual activity": 114}
    ]},
    {"biological_target": "T1, Serine/threonine-protein kinase Sgk2 (Homo sapiens)", "conditions": "at 10 µM", "units": {"residual activity": "%"}, "values": [
      {"smiles": "Nc1cccc(-c2cc3c(Oc4cccc(O)c4)ncnc3[nH]2)c1", "residual activity": 73},
      {"smiles": "Cc1cccc(-c2[nH]c(C(C)(C)C)nc2-c2ccc3c(c2)OCO3)n1", "residual activity": 87},
      {"smiles": "COc1cc2ncnc(Nc3ccc(NC(=O)c4ccccc4)cc3)c2cc1OC", "residual activity": 68},
      {"smiles": "Cn1nc2c3c(cccc31)C(=O)c1ccccc1-2", "residual activity": 69},
      {"smiles": "N#Cc1cnc2cnc(NCc3cccnc3)cc2c1Nc1ccc(F)c(Cl)c1", "residual activity": 63},
      {"smiles": "c1ccc2c(-c3ccncc3)c[nH]c2c1", "residual activity": 24},
      {"smiles": "O=C(Nc1cccc(Nc2nccc(Nc3cccc(C(F)(F)F)c3)n2)c1)C1CC1", "residual activity": 89},
      {"smiles": "CC(C)n1cnc2c(NCc3ccccc3)nc(NCCCO)nc21", "residual activity": 67},
      {"smiles": "O=C(O)c1ccc2c3c1cccc3c(=O)n1c3ccccc3nc21", "residual activity": 85},
      {"smiles": "Cn1cnc2cc3c(Nc4cccc(Br)c4)ncnc3cc21", "residual activity": 72},
      {"smiles": "O=C1Nc2ccc(Br)cc2/C1=C\\c1cc2c([nH]1)CCCC2", "residual activity": 109},
      {"smiles": "c1ccc(-c2n[nH]cc2-c2ccnc3ccccc23)nc1", "residual activity": 69},
      {"smiles": "CC(=O)c1ccc(N2CCOCC2)cc1O", "residual activity": 66},
      {"smiles": "N#CCCc1ccc2c(c1)-c1[nH]c3ccc([N+](=O)[O-])cc3c1CC(=O)N2", "residual activity": 72},
      {"smiles": "Cc1ccc(S(=O)(=O)/C=C/C#N)cc1", "residual activity": 101},
      {"smiles": "O=C1NC(=O)c2cc(Nc3ccc(F)cc3)c(Nc3ccc(F)cc3)cc21", "residual activity": 67},
      {"smiles": "C[C@@H](N)[C@H]1CC[C@H](C(=O)Nc2ccncc2)CC1", "residual activity": 96},
      {"smiles": "Cn1cc(/C=C2\\C(=O)Nc3ccc(S(N)(=O)=O)cc32)c2ccccc21", "residual activity": 61},
      {"smiles": "O=C1Nc2ccccc2/C1=C1/Nc2ccccc2/C1=N\\OCCC(O)CO", "note": "(stereo unspecified)", "residual activity": 47},
      {"smiles": "c1ccc(-c2n[nH]c3c2oc2ccccc23)cc1", "residual activity": 72},
      {"smiles": "NC(=O)c1ccc2[nH]c(-c3ccc(Oc4ccc(Cl)cc4)cc3)nc2c1", "residual activity": 104},
      {"smiles": "N#CC(C#N)=C(N)/C(C#N)=C/c1ccc(O)cc1", "residual activity": 75},
      {"smiles": "Cc1cc(Nc2nc(-c3ccccc3)nc3ccccc23)n[nH]1", "residual activity": 55},
      {"smiles": "Cc1cc2ncc(-c3ccccc3)nc2cc1C", "residual activity": 107},
      {"smiles": "Cc1nc2cc3nc(-c4cccs4)cnc3cc2n1C", "residual activity": 64},
      {"smiles": "CO[C@H]1[C@@H](OC)C[C@H](C)[C@@H](OC)C2=CC(=O)C=C(NC(=O)/C(C)=C/C=C/[C@H](OC)[C@@H](OC(N)=O)/C(C)=C/[C@@H]1C)C2=O", "residual activity": 76},
      {"smiles": "CN(C)CCCn1cc(C2=C(c3c[nH]c4ccccc34)C(=O)NC2=O)c2ccccc21", "residual activity": 9},
      {"smiles": "Oc1ccc(-c2nc(-c3ccc(F)cc3)c(-c3ccncc3)[nH]2)cc1", "residual activity": 55},
      {"smiles": "COc1cc2ncc(-c3ccccc3)nc2cc1OC", "residual activity": 76},
      {"smiles": "COc1cc2ncnc(N3CCN(C(=O)Nc4ccc(Oc5ccccc5)cc4)CC3)c2cc1OC", "residual activity": 141},
      {"smiles": "O=C1NC(=O)/C(=C\\c2ccc3nccnc3c2)S1", "residual activity": 75},
      {"smiles": "Oc1ccc(Nc2nc(-c3ccc(Cl)cc3)cs2)cc1", "residual activity": 107}
    ]}
  ]
}
